Results on 40 molecules are retold here after ChEMBL document CHEMBL3433997, “St. Jude Leishmania screening dataset” (2016).

The target of the first experiment is Hexose transporter 1 (Plasmodium falciparum) (UniProt O97467). As to the kind of experiment: ST_JUDE_LEISH: Cytotoxicity at 2uM final concentration against transgenic Leishmania Mexicana promastigotes LmPfHT that are glucose transport deficient and complemented with the Plasmodium falciparum hexose transporter. Activity is measured by DNA content using SYBR green in vitro. The experiment is classed as functional.
In the case of `CCOC(=O)C1=C(C)NC2=C(C(=O)C(C(=O)OC)C(C)C2)C1c1cc(Br)c(OCC)c(OC)c1` (stereo not given), the inhibition was determined as 6.84%.

For `Cc1[nH]c(C)c(-c2ccc(-c3ccc(Cl)cc3)nc2)c(=O)c1Cl`, the inhibition is 1.71%.

For `COc1cccc(CN2CCCC(OC(c3ccc(F)cc3)c3ccc(F)cc3)C2)c1O` (stereo not given), the inhibition stood at 0.76%.

For `N=C(N)NC(=O)Nc1cc(Br)c(Cl)c(Br)c1`, the inhibition was -1.3%.

For the molecule `CCCc1cc(NCc2ccncc2)nc(Nc2ccc(F)cc2)n1`, the inhibition is 8.66%.

Turning to `OCc1ccc2nc3c(cc2c1)-c1cccc2cccc-3c12`, the inhibition was 1.82%.

As for `CC1CCN(c2nc(C(=O)Nc3cccc4c3CCCC4)c(C(C)C)s2)CC1`, the inhibition is 4.73%.

With `CC(=O)N(C)C1CCN(Cc2cccc(-c3ccc(-c4nc5cc(F)ccc5[nH]4)cc3)c2)C1` (stereo not given), the inhibition turned out to be 2.4%.

For the molecule `CN(C)c1ccc(/N=C2/N/C(=N/c3ccc(N(C)C)cc3)c3ccccc32)cc1`, the inhibition worked out at 6.38%.

On to `Cc1ccc(-c2nnc(-c3ccc(C(=O)NC4CCN(Cc5ccc(C#N)cc5)CC4)cc3)o2)cc1Br`, for which the inhibition worked out at 5.73%.

With `CC(C)c1ccc(NC(=O)c2ccc(CN3CCCN(Cc4cccc(Cl)c4)CC3)cc2)cc1`, the inhibition was 1.46%.

For the molecule `COc1cc(O)c2c(=O)c(OC)c(-c3cccc(Cl)c3OCC(=O)O)oc2c1OC`, the inhibition is -1.48%.

`N=C(N)c1cc(Br)cc(NC(=O)Nc2cc(Br)cc(C(=N)N)c2)c1`: the inhibition amounted to 2.44%.

In the case of `COc1ccc2nc(-c3ccccc3)cc(NCCN(C)C)c2c1`, the inhibition was found to be 9.21%.

On to `CCOc1ccc(C(C)NC(=O)Nc2ccccc2)cc1OCC` (stereo not given), for which the inhibition worked out at 2.66%.

`Cc1cc(-c2ccc(NC(=O)N3CCc4cc(Br)c(N5CCN(C)CC5)cc43)cc2)cc(C)n1`: the inhibition was 8.41%.

Consider `CCc1ccc(OCCCON2C(=N)N=C(N)NC2(C)C)cc1`, for which the inhibition is 1.92%.

As for `CCCCCCn1c(Sc2ccc(C#N)c([N+](=O)[O-])c2)nnc1-c1ccc(N(C)C)cc1`, the inhibition stood at 16.1%.

Consider `CC(C)NC(=O)c1cccc(-c2ccc(OCCN3CCCC3c3cc4ccccc4[nH]3)cc2)c1` (stereo not given), for which the inhibition amounted to 3.47%.

Turning to `COc1cc(CNCCCCCCNCc2cc(OC)c(OC)c3ccccc23)c2ccccc2c1OC`, the inhibition worked out at 4.27%.

On to `CCn1c(-c2nonc2N)nc2c(-c3cccc(NC(=O)Nc4ccc5c(c4)CCC5)c3)ncc(OCCCN)c21`, for which the inhibition was 3.19%.

In the case of `O=C(Nc1ccccc1)Nc1cccc(-c2cccc(-c3nc4cc(F)ccc4[nH]3)c2)c1`, the inhibition worked out at 2.61%.

As for `Cc1ccc(Nc2nccc(Nc3ccc4c(c3)nc(Nc3cc(C(C)(C)C)on3)n4C)n2)cc1S(C)(=O)=O`, the inhibition is 5.38%.

In the case of `Cc1[nH]c(C)c(-c2ccc(-c3ccc(OC(F)(F)F)cc3)nc2)c(=O)c1Br`, the inhibition was 8.43%.

`CC(C)COc1cc(C(=O)Nc2cnc3ccccc3c2)ccc1[N+](=O)[O-]`: the inhibition was determined as 10.8%.

`CC(O)C1CCCCN1C(=O)c1cccc(-c2cccc(-c3nc4ccccc4[nH]3)c2)c1` (stereo not given): the inhibition turned out to be 0.15%.

As to `c1ccc(-c2nc(NCCCn3ccnc3)cc(-c3ccncc3)n2)cc1`, the inhibition was determined as 4.55%.

As to `CCN1C(=O)N(CCC(C)C)C2(CCN(Cc3ccc(OC)cc3O)CC2)C1=O`, the inhibition was determined as 3.01%.

For the molecule `O=[N+]([O-])c1ccc(Nc2nc(N/N=C/c3ccc(-c4ccc([N+](=O)[O-])cc4)o3)nc(Nc3ccccc3)n2)cc1`, the inhibition is -3.33%.

For the molecule `COc1ccc(S(=O)(=O)NCC2CCCN(CCCCCNC(=O)/C=C/c3ccc(Cl)c(Cl)c3)C2)cc1` (stereo not given), the inhibition stood at 0.66%.

Turning to `CC1CNC(c2ccc(NC(=O)Nc3ccc(C4=NC(C)CN4)cc3)cc2)=N1` (stereo not given), the inhibition was 5.64%.

With `COc1ccc(CN(C)CCCc2ccc(NC(=O)c3cccc4c(O)c5ccccc5nc34)cc2)cc1OC`, the inhibition amounted to 3.71%.

Consider `Cc1cc(F)ccc1[C@H]1CNCCN1C(=O)N(C)[C@@H](C)c1cc(C(F)(F)F)cc(C(F)(F)F)c1`, for which the inhibition was -0.16%.

`Oc1cccc(-c2nc(-c3cccc(I)c3)c(-c3ccc(-c4nc(-c5cccc(O)c5)[nH]c4-c4cccc(I)c4)cc3)[nH]2)c1`: the inhibition came to 4.72%.

With `CCn1c(-c2nonc2N)nc2c(-c3cccc(NC(=O)Nc4cccc(C#N)c4)c3)ncc(OCCCN)c21`, the inhibition stood at 2.23%.

As to `CC(C(=O)N1CCCC1)N1CCN(S(=O)(=O)c2ccc(C(C)(C)C)cc2)CC1` (stereo not given), the inhibition turned out to be 0.46%.

In the case of `Cc1cccc2nc(-c3cccc(-c4ccc(NC(=O)Nc5ccc6c(c5)OCO6)cc4)c3)[nH]c12`, the inhibition was determined as 0.05%.

`Oc1ccccc1CCNCC1CCc2ccccc2C1` (stereo not given): the inhibition was -0.01%.

Turning to `OC1CCC(Nc2ccc3ncc(-c4ccc5ccccc5c4)n3n2)CC1` (stereo not given), the inhibition is 3.23%.

Turning to `c1cc(-c2ccc(CNC3CC3)cc2)cc(-c2nc3ccccc3[nH]2)c1`, the inhibition turned out to be 1.98%.

For another experiment, the target named is Glucose transporter (Leishmania mexicana) (UniProt O61059). As to the kind of experiment: ST_JUDE_LEISH: Cytotoxicity at 2uM final concentration against transgenic Leishmania Mexicana promastigotes LmGT2 that are glucose transport deficient and complemented with the L. Mexicana glucose transporter 2. Activity is measured by DNA content using SYBR green in vitro. It counts as functional.
As to `CCOC(=O)C1=C(C)NC2=C(C(=O)C(C(=O)OC)C(C)C2)C1c1cc(Br)c(OCC)c(OC)c1` (stereo not given), the inhibition was determined as 6.67%.

Regarding `Cc1[nH]c(C)c(-c2ccc(-c3ccc(Cl)cc3)nc2)c(=O)c1Cl`, the inhibition was -0.19%.

Consider `COc1cccc(CN2CCCC(OC(c3ccc(F)cc3)c3ccc(F)cc3)C2)c1O` (stereo not given), for which the inhibition is -1.69%.

For the molecule `N=C(N)NC(=O)Nc1cc(Br)c(Cl)c(Br)c1`, the inhibition is -1.76%.

In the case of `CCCc1cc(NCc2ccncc2)nc(Nc2ccc(F)cc2)n1`, the inhibition worked out at 2.99%.

With `OCc1ccc2nc3c(cc2c1)-c1cccc2cccc-3c12`, the inhibition was 2.11%.

For `CC1CCN(c2nc(C(=O)Nc3cccc4c3CCCC4)c(C(C)C)s2)CC1`, the inhibition amounted to 6.09%.

For the molecule `CC(=O)N(C)C1CCN(Cc2cccc(-c3ccc(-c4nc5cc(F)ccc5[nH]4)cc3)c2)C1` (stereo not given), the inhibition is 3.15%.

Consider `CN(C)c1ccc(/N=C2/N/C(=N/c3ccc(N(C)C)cc3)c3ccccc32)cc1`, for which the inhibition was determined as 3.25%.

As for `Cc1ccc(-c2nnc(-c3ccc(C(=O)NC4CCN(Cc5ccc(C#N)cc5)CC4)cc3)o2)cc1Br`, the inhibition turned out to be 4.37%.

On to `CC(C)c1ccc(NC(=O)c2ccc(CN3CCCN(Cc4cccc(Cl)c4)CC3)cc2)cc1`, for which the inhibition came out at 1.59%.

For the molecule `COc1cc(O)c2c(=O)c(OC)c(-c3cccc(Cl)c3OCC(=O)O)oc2c1OC`, the inhibition is -0.46%.

As to `N=C(N)c1cc(Br)cc(NC(=O)Nc2cc(Br)cc(C(=N)N)c2)c1`, the inhibition was 3.14%.

Turning to `COc1ccc2nc(-c3ccccc3)cc(NCCN(C)C)c2c1`, the inhibition came out at 4.86%.

Take `CCOc1ccc(C(C)NC(=O)Nc2ccccc2)cc1OCC` (stereo not given): the inhibition turned out to be 2.96%.

Consider `Cc1cc(-c2ccc(NC(=O)N3CCc4cc(Br)c(N5CCN(C)CC5)cc43)cc2)cc(C)n1`, for which the inhibition stood at 10.1%.

On to `CCc1ccc(OCCCON2C(=N)N=C(N)NC2(C)C)cc1`, for which the inhibition was found to be 3.21%.

As to `CCCCCCn1c(Sc2ccc(C#N)c([N+](=O)[O-])c2)nnc1-c1ccc(N(C)C)cc1`, the inhibition is 15.3%.

In the case of `CC(C)NC(=O)c1cccc(-c2ccc(OCCN3CCCC3c3cc4ccccc4[nH]3)cc2)c1` (stereo not given), the inhibition was -1.97%.

Consider `COc1cc(CNCCCCCCNCc2cc(OC)c(OC)c3ccccc23)c2ccccc2c1OC`, for which the inhibition was 3.2%.

With `CCn1c(-c2nonc2N)nc2c(-c3cccc(NC(=O)Nc4ccc5c(c4)CCC5)c3)ncc(OCCCN)c21`, the inhibition stood at 2.89%.

Regarding `O=C(Nc1ccccc1)Nc1cccc(-c2cccc(-c3nc4cc(F)ccc4[nH]3)c2)c1`, the inhibition was 1.59%.

In the case of `Cc1ccc(Nc2nccc(Nc3ccc4c(c3)nc(Nc3cc(C(C)(C)C)on3)n4C)n2)cc1S(C)(=O)=O`, the inhibition is -1.41%.

As to `Cc1[nH]c(C)c(-c2ccc(-c3ccc(OC(F)(F)F)cc3)nc2)c(=O)c1Br`, the inhibition was found to be 8.85%.

`CC(C)COc1cc(C(=O)Nc2cnc3ccccc3c2)ccc1[N+](=O)[O-]`: the inhibition came to 10.9%.

Take `CC(O)C1CCCCN1C(=O)c1cccc(-c2cccc(-c3nc4ccccc4[nH]3)c2)c1` (stereo not given): the inhibition was -0.24%.

Consider `c1ccc(-c2nc(NCCCn3ccnc3)cc(-c3ccncc3)n2)cc1`, for which the inhibition was determined as 1.25%.

Turning to `CCN1C(=O)N(CCC(C)C)C2(CCN(Cc3ccc(OC)cc3O)CC2)C1=O`, the inhibition was found to be 3%.

Regarding `O=[N+]([O-])c1ccc(Nc2nc(N/N=C/c3ccc(-c4ccc([N+](=O)[O-])cc4)o3)nc(Nc3ccccc3)n2)cc1`, the inhibition was -5.8%.

As to `COc1ccc(S(=O)(=O)NCC2CCCN(CCCCCNC(=O)/C=C/c3ccc(Cl)c(Cl)c3)C2)cc1` (stereo not given), the inhibition was determined as 3.47%.

On to `CC1CNC(c2ccc(NC(=O)Nc3ccc(C4=NC(C)CN4)cc3)cc2)=N1` (stereo not given), for which the inhibition was determined as 3.84%.

With `COc1ccc(CN(C)CCCc2ccc(NC(=O)c3cccc4c(O)c5ccccc5nc34)cc2)cc1OC`, the inhibition is 1.93%.

Consider `Cc1cc(F)ccc1[C@H]1CNCCN1C(=O)N(C)[C@@H](C)c1cc(C(F)(F)F)cc(C(F)(F)F)c1`, for which the inhibition was -2.72%.

For the molecule `Oc1cccc(-c2nc(-c3cccc(I)c3)c(-c3ccc(-c4nc(-c5cccc(O)c5)[nH]c4-c4cccc(I)c4)cc3)[nH]2)c1`, the inhibition is 4.57%.

On to `CCn1c(-c2nonc2N)nc2c(-c3cccc(NC(=O)Nc4cccc(C#N)c4)c3)ncc(OCCCN)c21`, for which the inhibition worked out at 2.66%.

Consider `CC(C(=O)N1CCCC1)N1CCN(S(=O)(=O)c2ccc(C(C)(C)C)cc2)CC1` (stereo not given), for which the inhibition was 4.07%.

Regarding `Cc1cccc2nc(-c3cccc(-c4ccc(NC(=O)Nc5ccc6c(c5)OCO6)cc4)c3)[nH]c12`, the inhibition is 2.58%.

Consider `Oc1ccccc1CCNCC1CCc2ccccc2C1` (stereo not given), for which the inhibition worked out at 0.73%.

Take `OC1CCC(Nc2ccc3ncc(-c4ccc5ccccc5c4)n3n2)CC1` (stereo not given): the inhibition was found to be 3.53%.

`c1cc(-c2ccc(CNC3CC3)cc2)cc(-c2nc3ccccc3[nH]2)c1`: the inhibition was determined as 0.68%.
